Records with an inconclusive call do not appear. Active and inactive are the calls of the source. Rule for the calls, unless noted: active = hit-call score of the fitted dose curve at least 0.9, where 1 is the maximum; inactive = score below 0.9.
How the values were obtained:
[1] = Tanguay_ZF_120hpf_ActivityScore_legacy: (Legacy) Oregon State University Tanguay Lab 120 Hour Post-fertilization zebrafish Assay Score for Activity (AID 2283742; active = hit-call score of the fitted dose curve at least 0.9, where 1 is the maximum)
Outline: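 Binary scoring of mortality and morphology by brightfield at 24 and 120 hpf, summarised into one activity score from 18 components relative to DMSO. Wild-type Tropical 5D zebrafish, chorion removed at 4 hpf, static exposure 6–120 hpf, 28 °C.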

[2] = ACEA_ER_AUC_viability: ACEA Biosciences xCELLigence Real-Time Cell Analysis on Estrogen Receptor Agonism for Viability (AID 2283782; active = hit-call score of the fitted dose curve at least 0.9, where 1 is the maximum;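 note: hit means loss of impedance signal meaning reduced cell growth or viability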)
Outline: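 Viability endpoint: reduced impedance area under the curve relative to DMSO, recorded by real-time electrode sensing over ~80 h of continuous exposure. Duplicate plates of T47D in hormone-depleted medium; eight concentrations, 1:4 dilutions, 100 uM maximum.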

[3] = STM_H9_NormalizedViability: Cytotoxicity Assessment at 120 hours in the Stemina devTOX quickPredict H9 human embryonic stem cell (hESC)-based Assay (AID 2283784; active = hit-call score of the fitted dose curve at least 0.9, where 1 is the maximum)
Outline: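 Viability of the cell layer was taken from live-cell protease cleavage of a fluorogenic substrate after compound exposure of undifferentiated H9 stem cells, with replenishment each 24h. Fluorescence was normalized to vehicle (0.1% DMSO).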

[4] = CCTE_Shafer_MEA_acute_spike_number: CCTE's Neural Acute Assay for Total Number of Spikes, Shafer Lab (AID 2284008)
Outline: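 Primary rat cortical neurons on 16-electrode MEA wells; on DIV 13 or 15, 40-min baseline then 40-min recording with compound (0.03-40 uM) at 37 C. Spikes detected at 8x rms noise; percent change versus baseline, DMSO as negative control.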

[5] = CCTE_Harrill_HTTr_Viability_MCF7: CCTE's 6-hour Cell Viability Assessment for the High-Throughput Transcriptomics (HTTr) Platform, in MCF-7 cells cultured in DMEM + 10% fetal bovine serum, Harrill Lab (AID 2284010)
Outline: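 Read-out is propidium iodide gain of signal by high-content imaging, reflecting membrane integrity loss. Measurements are taken 6 h after dosing, eight concentrations per chemical, with DMSO serving as baseline for bidirectional curve fitting.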

[6] = CCTE_Harrill_HTTr_Apoptosis_MCF7: CCTE's 6-hour Apoptosis Assessment for the High-Throughput Transcriptomics (HTTr) Platform, in MCF-7 cells cultured in DMEM + 10% fetal bovine serum, Harrill Lab (AID 2284011)
Outline: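 MCF-7 cells in DMEM + 10% fetal bovine serum were exposed to chemicals for 6 hours over an eight-point dilution series. Caspase-3/7 activation was imaged by high content imaging with CellEvent Caspase 3/7 Green; bidirectional fitting used DMSO as baseline.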

[7] = CCTE_Shafer_MEA_acute_burst_number: CCTE's Neural Acute Assay for Single-Electrode Bursts, Shafer Lab (AID 2284013)
Outline: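 Primary rat cortical neurons on 16-electrode MEA wells, DIV 13 or 15, exposed to compound (0.03-40 uM; ≥3 wells); 40-min recordings at 37 C before and after treatment. Burst count expressed as percent change from baseline, DMSO as negative control.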

[8] = CCTE_Shafer_MEA_acute_burst_duration_mean: CCTE's Neural Acute Assay for Mean Burst Duration, Shafer Lab (AID 2284014);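 note: hits are decreases in mean burst duration relative to DMSO controls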
Outline: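 Mean burst duration was compared between a 40 min baseline and a 40 min recording in the presence of compound (0.03-40 uM, 37 C), giving percent change per well. Cultures were rat cortical neurons at DIV 13 or 15; wells needed ≥10 active electrodes.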

[9] = CCTE_Shafer_MEA_acute_per_burst_spike_number_mean: CCTE's Neural Acute Assay for Average Number of Spikes Per Burst, Shafer Lab (AID 2284015);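 note: hits are decreases in mean spikes per burst versus baseline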
Outline: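 Rat primary cortical neurons on 48-well MEAs (DIV 13 or 15) were treated with 0.03-40 uM compound at 37 C. Mean spikes per burst over 40 min were recorded before and after exposure and expressed as percent change from baseline, relative to DMSO.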

[10] = CCTE_Shafer_MEA_acute_interburst_interval_mean: CCTE's Neural Acute Assay for Mean Interburst Interval, Shafer Lab (AID 2284016);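 note: percent change of mean interburst interval versus each well's own pre-dose baseline; curves fitted for decrease in interburst interval relative to DMSO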
Outline: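 Rat primary cortical neurons on 48-well MEAs at DIV 13 or 15 were exposed acutely to 0.03-40 uM. Spikes detected at 8x rms noise, 37 C. Mean interburst interval from 40 min recordings expressed as percent change from 40 min pre-treatment baseline.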

[11] = CCTE_Shafer_MEA_acute_burst_percentage_mean: CCTE's Neural Acute Assay for Percentage of Spikes in a Burst, Shafer Lab (AID 2284017)
Outline: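 Primary rat cortical neurons on 48-well MEA plates, treated on DIV 13 or 15 at 0.03-40 uM. Spikes detected at 8x rms noise at 37C; percent change from 40-min baseline to 40-min post-dose recording, fitted versus DMSO.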

[12] = CCTE_Shafer_MEA_acute_burst_percentage_std: CCTE's Neural Acute Assay for Standard Deviation of Burst Percentage, Shafer Lab (AID 2284018);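 note: fitted in the negative direction so actives lower burst percentage SD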
Outline: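 Value is percent change from baseline in the across-electrode SD of spikes-in-bursts percentage, wells with >/= 10 active electrodes. Acute 40-min exposure to 0.03-40 uM on DIV 13 or 15 rat cortical cultures, recorded at 37 C after 40-min baseline.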

[13] = CCTE_Shafer_MEA_acute_per_network_burst_electrodes_number_mean: CCTE's Neural Acute Assay for Mean Number of Electrodes in a Network Burst, Shafer Lab (AID 2284021);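 note: curves fitted for decreases only so hits reduce electrodes per burst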
Outline: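 Rat primary cortical neurons on 16-electrode MEA wells were recorded 40 min at baseline on DIV 13 or 15, then 40 min after compound (0.03-40 uM), at 37 C. Value is percent change per well, fitted in loss direction versus DMSO.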

[14] = CCTE_Shafer_MEA_acute_network_burst_percentage: CCTE's Neural Acute Assay for Percentage of Network Bursts, Shafer Lab (AID 2284022);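 note: curves fitted for loss so actives lower network burst percentage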
Outline: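 Primary rat cortical neurons on 16-electrode MEA wells, treated on DIV 13 or 15 with compound (0.03-40 uM); 40-min baseline and 40-min post-exposure recordings at 37 C. Value is percent change in spikes within network bursts versus baseline, DMSO negative control.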

[15] = CCTE_Shafer_MEA_acute_cross_correlation_HWHM: CCTE's Neural Acute Assay for Cross Correlation at Half Width at Half Maximum, Shafer Lab (AID 2284026);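 note: spontaneous network firing of rat primary cortical neurons on multiwell microelectrode arrays; percent change per well from pre-dose baseline in spike cross-correlogram half width; hits are a decrease in cross-correlogram half width relative to DMSO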
Outline: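 Primary rat cortical neurons on 16-electrode MEA wells; 40-min baseline on DIV 13 or 15, then 40-min recording with compound (0.03-40 uM) at 37 C. HWHM of spike cross-correlogram expressed as percent change from baseline per well, DMSO reference.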

[16] = CCTE_Shafer_MEA_acute_synchrony_index: CCTE's Neural Acute Assay for Synchrony, Shafer Lab (AID 2284027);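 note: network synchrony index of spontaneous spiking in primary rat cortical neurons on MEAs; fitted for loss of signal so actives lower synchrony relative to DMSO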
Outline: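 Plates equilibrated 20 min at 37 C, baseline recorded 40 min, compound (0.03-40 uM) added, then 40 min more recorded. Cells: primary rat cortical neurons, DIV 13 or 15. Per-well synchrony index change analysed in negative direction against DMSO.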

[17] = CCTE_Shafer_MEA_acute_AB: CCTE's Alamar Blue Assay for Cytotoxicity in the Neural Acute Assay, Shafer Lab (AID 2284069; active = hit-call score of the fitted dose curve at least 0.9, where 1 is the maximum;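 note: active compounds lower the viability signal compared with DMSO wells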)
Outline: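 Primary rat cortical neurons on MEA plates, exposed acutely after baseline recording on day 13 or 15 post-plating. Viability by CellTiter Blue resazurin reduction (1:6 reagent dilution), fluorescence 544/590 nm; loss of signal versus DMSO.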

IYD (gene 389434) = test: CCTE_GLTED_hIYD: CCTE's human Iodotyrosine Deiodinase (xIYD) Inhibition Assay, Great Lakes Toxicology and Ecology Division (GLTED) Lab (AID 2284317; active = hit-call score of the fitted dose curve at least 0.9, where 1 is the maximum;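 note: cell-free human IYD enzyme made in baculovirus insect cells; iodide freed from monoiodotyrosine measured by cerium arsenite color change at 420 nm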)
Outline: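 Deiodination of MIT by insect-cell-produced human IYD is measured after a 3 h incubation with test chemical. Free iodide passes through a Dowex column and accelerates Sandell-Kolthoff Ce4+ reduction, read at 420 nm; run in triplicate.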

Measured: AC50

c1cc[n+]2c(c1)-c1cccc[n+]1CC2
active: [2] 22.8 µM | [3] 7.82 µM | IYD (gene 389434) 11.4 µM
inactive: all other assays above
